Source: PubChem BioAssay (Sanford-Burnham Center for Chemical Genomics)
SKN-1 block: C. elegans SKN-1 inhibition; inhibition, % at 21.8 µM; AID 624304; C. elegans VP596 Pgst-4::GFP/RFP ratio, acrylamide-induced, 24 h; hit rate 0.49% among 360,000;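 active = interference check ratio from 0.5 to 1.5 plus GFP to RFP signal ratio inhibition reaching or exceeding a fixed threshold, cut at about 30% in these data, passing the limit was not always enough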
hiPSC survival: enhancers of human iPSC single-cell survival | hiPSC single-cell survival, ATPlite luminescence; 100% = ROCK inhibitor wells, 0% = DMSO | survival enhancement, % at 20 µM | hit rate 0.044% among 360,000; in the data active = survival enhancement above about 18%;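 also: cells exposed to compounds for 16 hours before the ATP read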
CRFBP-R2 block: antagonists of CRF-binding protein/CRF-R2 receptor complex; HEK293 CRF-R2/CRF-BP, CRF-induced calcium fluorescence; hit rate 0.59% among 350,000; inhibition, % at 11.8 µM; AID 588475;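 active = inhibition of the ligand-induced calcium signal above about 50% at the single tested concentration, limit read from the data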
Cardio protect: modulators protecting cardiomyocytes from myocardial damage; H9c2 cardiomyocytes, H2O2 injury protection, ATPLite, 2 h; protection from H2O2 cell death, % at 20 µM; hit rate 0.63% among 360,000;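 active = compounds giving at least 50% protection of heart cells from peroxide-induced death in the single-dose screen, raw or plate-pattern-corrected value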;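 also: 0% = DMSO wells with peroxide and 100% = DMSO wells without peroxide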
TAG inh: triacylglycerol accumulation inhibition; H9c2 cells, Nile Red lipid (TAG) fluorescence; cells loaded with 200 µM oleic acid; inhibition, % at 12.5 µM; hit rate 0.66% among 230,000;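 active = pattern-corrected inhibition of lipid staining of at least 50% with the nuclear-stain viability signal not falling by more than 50%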;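 also: 0% = DMSO wells and 100% = triacsin C control wells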
CRFBP-R2 agonist: CRF-BP/CRF-R2 complex agonism | HEK293 CRF-R2/CRF-BP, calcium dye fluorescence (FLIPR); percent of saturating CRF peptide response | activation, % at 13.2 µM | hit rate 0.46% among 350,000 | AID 588473;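 active = activation of at least 50%, plus an integration ratio under a set limit after plate pattern correction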;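 also: plate controls were neutral control wells without compound for no effect and CRF at EC100 for full effect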
H9c2 TAG conf: triacylglycerol accumulation inhibition, confirmation. hit rate 71% among 990. H9c2 lipid accumulation, Nile Red fluorescence; cells loaded with 200 µM oleic acid. shares compounds with TAG inh. inhibition, % at 12.5 µM. AID 651629;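 active = mean inhibition across replicates of 40% or more; inactive = mean inhibition below 40%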;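 also: plate controls were DMSO only wells for no effect and Triacsin C treated wells for full effect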
* marks the source's active call; other numbers are inactive results. Rows were chosen to be rich in hits. Some 2.5% of all compounds tested hit in one or more screens of this group.

What do the screens show for `CCOC(=O)c1ccc(NC(=O)c2nc[nH]c2C(=O)NCCCCNC(=O)c2[nH]cnc2C(=O)Nc2ccc(C(=O)OCC)cc2)cc1`?
SKN-1 block: -2; hiPSC survival: -2; CRFBP-R2 block: 9; Cardio protect: 58*; TAG inh: 122*; CRFBP-R2 agonist: 0; H9c2 TAG conf: 86*

How did CCc1ccc(S(=O)(=O)/N=C2\C=C(NS(=O)(=O)c3ccccc3)C(=O)c3ccccc32)cc1 do in these assays?
SKN-1 block: -8; hiPSC survival: 0; CRFBP-R2 block: 27; Cardio protect: -5; CRFBP-R2 agonist: -3

What do the screens show for `Cc1cc(=O)c2cccc(Br)c2[nH]1`?
SKN-1 block: 13; hiPSC survival: -1; CRFBP-R2 block: 11; Cardio protect: 27; TAG inh: 9; CRFBP-R2 agonist: -3

Results for Clc1ccc(-c2ccc(-c3nn4c(-c5ccco5)nnc4s3)o2)cc1 ?
SKN-1 block: 8; hiPSC survival: 5; CRFBP-R2 block: -40; Cardio protect: 26; CRFBP-R2 agonist: -1

Results for O=C(CSc1nnc(-c2ccccc2F)n1C1CC1)NCc1ccco1 ?
SKN-1 block: 14; hiPSC survival: 1; CRFBP-R2 block: 0; Cardio protect: -2; TAG inh: 12; CRFBP-R2 agonist: 2

What do the screens show for `CCOC(=O)Nc1ccc2c(c1)C(=NNC(=S)NC)c1ccccc1-2`?
SKN-1 block: 31; hiPSC survival: -4; CRFBP-R2 block: -28; Cardio protect: 45; TAG inh: 58*; CRFBP-R2 agonist: 0; H9c2 TAG conf: 70*

Results for c1cc2c(cc1Oc1nc(N3CCOCC3)nc(N3CCOCC3)n1)OCO2 ?
SKN-1 block: 15; hiPSC survival: -2; CRFBP-R2 block: -38; Cardio protect: -1; TAG inh: 59*; CRFBP-R2 agonist: 4; H9c2 TAG conf: 29

What do the screens show for `COc1ccccc1-c1cc(C(F)(F)F)nc(S(=O)(=O)CCCC(=O)NC(C)C)n1`?
SKN-1 block: -4; hiPSC survival: -6; CRFBP-R2 block: -18; Cardio protect: -21; TAG inh: 66*; CRFBP-R2 agonist: -1; H9c2 TAG conf: 90*

Results for COc1ccc(C(C)NC(=O)c2ccncc2)cc1 (stereo not drawn) ?
SKN-1 block: 26; hiPSC survival: -1; CRFBP-R2 block: 8; Cardio protect: -5; CRFBP-R2 agonist: 0

Results for CCc1cccc(CC)c1N1C(=O)COCC1=O ?
SKN-1 block: 30; hiPSC survival: 4; CRFBP-R2 block: -9; Cardio protect: 0; TAG inh: 11; CRFBP-R2 agonist: 0

How did O=C(NCCC1=CCCCC1)C1CCN(C(=O)Nc2ccccc2)CC1 do in these assays?
SKN-1 block: 9; hiPSC survival: -2; CRFBP-R2 block: 23; Cardio protect: 2; TAG inh: 51*; CRFBP-R2 agonist: 0; H9c2 TAG conf: 33

What do the screens show for `CCN(CC)CCNc1nc2cc(OC)c(OC)cc2c2nc(-c3ccccc3)nn12`?
SKN-1 block: 3; hiPSC survival: -3; CRFBP-R2 block: -3; Cardio protect: 8; TAG inh: 64*; CRFBP-R2 agonist: 1; H9c2 TAG conf: 46*

What do the screens show for `N=c1c(C(=O)NCc2ccc(F)cc2)cc2c(=O)n3ccccc3nc2n1CC1CCCO1` (stereo not drawn)?
SKN-1 block: -4; hiPSC survival: 0; CRFBP-R2 block: -10; Cardio protect: 10; TAG inh: 51*; CRFBP-R2 agonist: -2; H9c2 TAG conf: 35

What do the screens show for `COc1ccc(CC(N)c2csc(NC(=O)NCc3ccccc3)n2)cc1` (stereo not drawn)?
SKN-1 block: 25; hiPSC survival: 1; Cardio protect: 1; TAG inh: 53*; H9c2 TAG conf: 42*

Results for COc1ccc(-c2csc(NC(=S)NC(=O)/C=C/c3ccco3)n2)cc1Br ?
SKN-1 block: -2; hiPSC survival: -1; CRFBP-R2 block: -7; Cardio protect: 6; TAG inh: 79*; CRFBP-R2 agonist: 5; H9c2 TAG conf: 87*

Results for Brc1ccc(-c2csc(NNC3=NCCCCC3)n2)cc1 ?
SKN-1 block: 4; hiPSC survival: -1; CRFBP-R2 block: 10; Cardio protect: 0; TAG inh: 130*; CRFBP-R2 agonist: -1; H9c2 TAG conf: 129*

Results for COc1ccc(Oc2nc(-c3ccncc3)nc3ccccc23)cc1 ?
SKN-1 block: -9; hiPSC survival: 0; CRFBP-R2 block: -16; Cardio protect: 4; TAG inh: 21; CRFBP-R2 agonist: 1

Results for COc1ccc2nc3ccccc3nc2c1N ?
SKN-1 block: 25; hiPSC survival: 0; CRFBP-R2 block: 2; Cardio protect: 27; TAG inh: 5; CRFBP-R2 agonist: 0

How did COc1cc(-c2coc3c(C(=O)NCc4ccc(C(F)(F)F)cc4)cccc23)ccc1O do in these assays?
SKN-1 block: 19; hiPSC survival: -1; Cardio protect: -8; TAG inh: 54*; H9c2 TAG conf: 27

What do the screens show for `CC(C)(C)c1cc(NCc2ccccn2)n2ncc(-c3ccc(Cl)cc3)c2n1`?
SKN-1 block: 5; hiPSC survival: 1; CRFBP-R2 block: 1; Cardio protect: 3; TAG inh: 52*; CRFBP-R2 agonist: -1; H9c2 TAG conf: 44*

What do the screens show for `CCOC(=O)[C@@H]1[C@H]2COc3ccccc3[C@H]2N2C(=O)N(c3ccc(Cl)cc3)C(=O)[C@@]12C`?
SKN-1 block: 11; hiPSC survival: -2; CRFBP-R2 block: -10; Cardio protect: -3; TAG inh: -14; CRFBP-R2 agonist: 5

What do the screens show for `Cn1nnnc1SCC(=O)N1CCN(c2ccccc2)CC1`?
SKN-1 block: -7; hiPSC survival: 0; CRFBP-R2 block: 16; Cardio protect: 2; CRFBP-R2 agonist: 5

What do the screens show for `CC(C)CSC1=NSC2=NC(=O)/C(=C\c3ccccc3)C(=N)N12`?
SKN-1 block: -2; hiPSC survival: 0; CRFBP-R2 block: 31; Cardio protect: -24; TAG inh: -9; CRFBP-R2 agonist: 27

How did CC(=O)Nn1cc2c(c1-c1ccccc1)c(=O)n(C)c(=O)n2C do in these assays?
SKN-1 block: -8; hiPSC survival: 3; CRFBP-R2 block: 2; Cardio protect: -4; CRFBP-R2 agonist: 0

How did Cc1cccc(NC(=O)c2ccc([N+](=O)[O-])o2)c1C do in these assays?
SKN-1 block: 1; hiPSC survival: 0; CRFBP-R2 block: -3; Cardio protect: -16; TAG inh: 71*; CRFBP-R2 agonist: 0; H9c2 TAG conf: 62*

How did CC(C)Cn1c(N)c(C(=O)COC(=O)CCc2nc3ccccc3s2)c(=O)n(C)c1=O do in these assays?
SKN-1 block: -3; hiPSC survival: 0; CRFBP-R2 block: 6; Cardio protect: -16; TAG inh: -31; CRFBP-R2 agonist: -2
